In the supplement of paper PMC10646978:
± gives the standard deviation.

Key:
Settings in all cases: modulator concentration 10 µM
[1] = tested on: RAW-Dual (murine macrophage reporter line); assay: NF-kB reporter (SEAP) activity fold change vs agonist alone; higher = enhanced NF-kB activity
Method in brief: (§1)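 In 384-well plates holding 50 000 RAW-Dual murine macrophage reporter cells per well, compound at 10 μM final was pre-incubated for 1 hour at 37 °C, after which a PRR agonist was added overnight. Supernatant SEAP read with QUANTI-Blue at 620 nm absorbance reported NF-κB, and Lucia luciferase read with QUANTI-Luc luminescence reported IRF. Fold change values come from dividing each reporter signal by the mean of agonist-only control wells on the same plate, averaged over replicate plates with propagated errors.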

[2] = tested on: RAW-Dual (murine macrophage reporter line); assay: IRF reporter (Lucia luciferase) activity fold change vs agonist alone; higher = enhanced IRF activity
Method in brief: as §1

[3] = tested on: RAW-Dual (murine macrophage reporter line); assay: viability score (confluency relative to resting cells, overnight) (fraction); higher = more viable, active = viable (0.7 or more)
Method in brief: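 Overnight exposure to 10 μM final compound was carried out on RAW-Dual macrophages in 384-well plates. IncuCyte software generated two confluency masks over all wells imaged with IncuCyte. The viability score gives confluency in relation to resting cells. A compound met the cutoff if each mask exceeded 70% of resting cells.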

[4] = agonist: CpG ODN 1826 0.5 ug/mL

SMILES	NF-kB reporter [1, 4]	NF-kB reporter ([1]; agonist: LPS 0.1 ug/mL)	NF-kB reporter ([1]; agonist: MPLA […])	IRF reporter ([2]; agonist: 3'3'-cGAMP 10 ug/mL)	IRF reporter ([2]; agonist: LPS 0.1 ug/mL)	IRF reporter ([2]; agonist: MPLA […])	viability score [3]
COc1cccc(S(=O)(=O)NCc2sc(-c3ccccc3)nc2C)c1	1.26 ± 0.12	1.1 ± 0.086	0.901 ± 0.045	0.922 ± 0.059	1.11 ± 0.12	1.16 ± 0.28	0.942 (active)
c1ccc(CN2CCN(c3cc(-c4cccnc4)n[nH]3)CC2)cc1	0.805 ± 0.043	1.06 ± 0.096	1.21 ± 0.092	1.09 ± 0.051	1.37 ± 0.31	1.56 ± 0.59	0.98 (active)
O=C(NCc1ccco1)C(=Cc1ccc(-c2ccccc2Cl)o1)NC(=O)c1ccccc1	0.57 ± 0.044	0.745 ± 0.052	0.791 ± 0.07	0.476 ± 0.022	0.859 ± 0.07	0.942 ± 0.11	0.996 (active)
CCOC(=O)C1=C[C@]2(CC)CCCN3CCc4c(n1c1ccccc41)[C@@H]32	0.825 ± 0.057	0.946 ± 0.077	0.994 ± 0.07	0.998 ± 0.045	1.21 ± 0.15	1.4 ± 0.46	0.949 (active)
O=C(Nc1ccc(F)cc1)c1ccccc1Br	1.06 ± 0.092	1.06 ± 0.069	1 ± 0.065	0.73 ± 0.055	1.06 ± 0.065	1.04 ± 0.22	0.979 (active)
Cc1cccc(Oc2ccc(NC(=O)c3ccco3)cc2)c1	0.777 ± 0.18	0.981 ± 0.081	1 ± 0.095	0.516 ± 0.037	1.07 ± 0.24	1.27 ± 0.14	0.97 (active)
CCOc1ccc(S(=O)(=O)NCCn2nc(C3CC3)ccc2=O)cc1C	1.01 ± 0.063	1.07 ± 0.12	1.04 ± 0.045	1.02 ± 0.051	0.993 ± 0.079	0.875 ± 0.15	0.982 (active)
COc1cc2c(cc1OC)CC(=O)N(CCCN(C)C[C@H]1Cc3cc(OC)c(OC)cc31)CC2.Cl	0.713 ± 0.056	0.855 ± 0.07	1.06 ± 0.097	0.962 ± 0.05	1.41 ± 0.11	1.57 ± 0.18	1.01 (active)
Brc1ccc2ncnc(Nc3ccccc3)c2c1	1.03 ± 0.12	1.25 ± 0.097	1.04 ± 0.029	0.357 ± 0.021	0.629 ± 0.039	0.731 ± 0.08	1 (active)
Cc1ccc(C(=O)NC(=Cc2cccc3ccccc23)C(=O)N2CCCC2)cc1	0.957 ± 0.075	1.03 ± 0.067	0.974 ± 0.086	0.966 ± 0.042	1.31 ± 0.23	1.15 ± 0.22	1.01 (active)
Nc1nc2ccc(OC(F)(F)F)cc2s1	0.955 ± 0.13	1.09 ± 0.3	1.02 ± 0.059	1.07 ± 0.044	1.15 ± 0.24	0.928 ± 0.14	0.965 (active)
Cc1cnc(C(=O)O)c[n+]1[O-]	1.09 ± 0.085	0.988 ± 0.074	1.03 ± 0.026	0.962 ± 0.069	0.966 ± 0.048	0.926 ± 0.11	1 (active)
CN(C)CCOC(c1ccccc1)c1ccccc1.Cl	1.12 ± 0.16	1.11 ± 0.089	0.985 ± 0.11	0.791 ± 0.029	1.17 ± 0.1	1.03 ± 0.12	0.999 (active)
O=C(NCCO)c1cc(C(=O)NCCO)cc(C(=O)NCCO)c1	0.964 ± 0.065	1.05 ± 0.064	0.923 ± 0.054	0.981 ± 0.043	1.36 ± 0.099	1.18 ± 0.29	1.01 (active)
COc1ccc(NCN2C(=O)c3ccccc3C2=O)c(OC)c1	0.844 ± 0.066	0.972 ± 0.058	1.08 ± 0.1	0.911 ± 0.044	1.42 ± 0.084	1.61 ± 0.21	0.991 (active)
CCc1cnn2c(NCc3ccc[n+]([O-])c3)cc(N3CCCC[C@H]3CCO)nc12	0.338 ± 0.018	0.0505 ± 0.0045	0.114 ± 0.0049	0.0244 ± 0.0044	0.0353 ± 0.0054	0.0374 ± 0.0047	0.0417 (inactive)
CNC(=O)[C@H](Cc1c[nH]c2ccccc12)NC(=O)[C@@H](CC(=O)NO)CC(C)C	1.1 ± 0.26	1.33 ± 0.074	1.07 ± 0.074	0.88 ± 0.035	1.07 ± 0.12	1.12 ± 0.12	0.995 (active)
CN(C)CCCNc1cc(C(C)(C)C)nc2c(-c3ccccc3)cnn12	0.172 ± 0.017	0.13 ± 0.012	1.23 ± 0.18	0.0482 ± 0.0069	0.0973 ± 0.0058	0.712 ± 0.34	0.0497 (inactive)
O=C(CCCN1CCC(O)(c2ccc(Br)cc2)CC1)c1ccc(F)cc1 [Prestw-509]	0.892 ± 0.15	1.12 ± 0.14	1.04 ± 0.13	0.925 ± 0.024	1.01 ± 0.16	1.16 ± 0.13	0.998 (active)
CN(C)CC/C=C1\c2ccccc2COc2ccccc21.Cl	0.888 ± 0.038	1.06 ± 0.15	1.36 ± 0.096	0.434 ± 0.02	0.73 ± 0.14	0.876 ± 0.3	1.01 (active)
O=C1[C@H](CC[C@H](O)c2ccc(F)cc2)[C@@H](c2ccc(O)cc2)N1c1ccc(F)cc1	1.11 ± 0.11	1.05 ± 0.051	1.29 ± 0.12	0.927 ± 0.063	0.98 ± 0.084	1.21 ± 0.11	0.97 (active)
CN1CCN(c2ccc(-c3cccc(NC(=O)c4ccc5ccccc5c4)c3)nn2)CC1	0.162 ± 0.0099	0.745 ± 0.15	0.301 ± 0.11	0.664 ± 0.041	1.88 ± 0.75	1.85 ± 0.26	0.171 (inactive)
Clc1ccc2c(c1)CCc1cccnc1C2=C1CCNCC1	0.345 ± 0.04	0.654 ± 0.052	0.814 ± 0.048	0.505 ± 0.026	0.81 ± 0.14	0.754 ± 0.15	0.36 (inactive)
CNC(=O)c1cccc(-c2noc(C3CN(C(=O)NC4CCCCC4)C3)n2)c1	1.06 ± 0.053	1.11 ± 0.11	1.03 ± 0.091	1.06 ± 0.065	1.21 ± 0.1	1.17 ± 0.13	1 (active)
O=C(Nc1cccc(Cl)c1Cl)c1cc2nc(-c3ccco3)cc(C(F)(F)F)n2n1	0.9 ± 0.054	1.01 ± 0.08	0.918 ± 0.055	0.864 ± 0.029	1.25 ± 0.082	1.21 ± 0.16	1 (active)
C#Cc1cccc(Nc2ncnc3cc4c(cc23)OCCOCCOCCO4)c1	0.937 ± 0.043	1 ± 0.11	1.11 ± 0.093	1.02 ± 0.05	1.2 ± 0.17	1.39 ± 0.36	1.02 (active)
COc1ccc(-c2cc3nc(C)cc(NCCN4CCOCC4)n3n2)cc1OC	1.11 ± 0.086	0.962 ± 0.076	0.976 ± 0.026	1.06 ± 0.13	0.998 ± 0.12	1.05 ± 0.22	0.997 (active)
